Rows were chosen to be rich in hits. Some 11% of all compounds tested hit in one or more screens of this group.
L major viab: reduces viability of Leishmania major promastigotes. inhibition, % at 10 µM. resazurin fluorescence viability. actives 9% (n = 200,000); in the data active = inhibition above about 50%;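 note: promastigotes grown with compound for 44 hours at 28 °C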
Autophagy mod: autophagy modulation, high-content screen. MEF GFP-LC3 puncta imaging; test concentration mostly 10 µM. calls only at 10 µM (by protocol). actives 0.98% (n = 190,000);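 active = percentage of spot-positive cells more than 3 SD above its plate mean, without a fluorescence outlier flag or 80% toxicity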;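 note: spot-positive cell cutoff set from DMSO-treated cells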
WT yeast gro inh: growth inhibition of WT yeast, mitochondrial fusion screen. mitochondrial fusion phenotypic screen, WT strain. inhibition, % at 10 µM. actives 2.1% (n = 190,000). AID 1362; in the data active = inhibition above about 58%; tested in S. cerevisiae
Insulin prom up: MIN6 insulin promoter up-regulation | MIN6 insulin promoter-GFP reporter, high-content imaging; stronger effect = higher value | AID 1625 | actives 0.3% (n = 190,000) | z-score at 5 µM;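 active = z-score above 3 at 5 µM with at least 500 cells counted in the well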
INS promoter inh: TRM-6 insulin promoter activity inhibition. TRM-6 cells (human fetal islet line), insulin promoter-eGFP reporter, imaging; reporter expression induced with tamoxifen. inhibition, % at 2 µM. actives 0.9% (n = 130,000). AID 1273;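 active = inhibition above the mean plus 3 SD, with well images judged a real hit on visual review, cut at about 60% in these data, passing the limit was not always enough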
Starred values were filed as active, the others as inactive; i = inactive; ? = inconclusive; nt = not tested or not shown; + = active, no number.

SMILES | L major viab | Autophagy mod | WT yeast gro inh | Insulin prom up | INS promoter inh
CCOC(=O)C1(Cc2cccc(OC)c2)CCN(Cc2ccccc2)CC1 | 27 | i | 14 | 0.51 | nt
C[N+]1(CN2C(=O)C3C4C=CC(C4)C3C2=O)CCCCC1 (stereo unspecified) | nt | nt | nt | -0.04 | nt
Cc1cccn2c(=O)c3cc(C#N)c(=N)n(CCCN4CCOCC4)c3nc12 | 89* | i | nt | nt | 24
CCCCCCCCCCCCCCCCn1cc[n+](CC(C)=O)c1 | 100* | i | 98 | ? | -31
CCOC(=O)c1cccc(NC(=O)N[C@@H](C)C(=O)OC)c1 | -2 | i | -24 | 0.2 | nt
COc1ccccc1NS(=O)(=O)c1cc(NC(=O)CCC2CCCC2)ccc1N1CCOCC1 | 99* | i | 2 | 1.8 | nt
C/C(=N\NC(=O)CCc1c(C)n[nH]c1C)c1ccc([N+](=O)[O-])cc1 | nt | nt | nt | 0.97 | nt
Cc1ccc(CSc2ccc3nnc(-c4ccccn4)n3n2)cc1 | 2 | i | -17 | -0.61 | -14
C=CCc1ccc(OCCOCCNCCCC)c(OC)c1 | 96* | + | 0 | 1 | 26
COc1ccc(CN2CCN(C(=O)C3CCN(S(=O)(=O)c4cccs4)CC3)CC2)c(OC)c1OC | 5 | i | -4 | -0.32 | 48
CCn1cc(C(=O)NCc2ccccn2)c(=O)c2cc(F)c(N3CCN(C)CC3)cc21 | nt | nt | -14 | -0.06 | nt
COc1cc(OC)c2c(C)cc(=O)oc2c1 | 3 | i | -5 | 0.02 | -12
CCCCCCOC1(c2ccccc2)OC(=O)c2ccccc21 (stereo unspecified) | -4 | i | 63* | -0.18 | nt
Cc1cc(C)cc(-n2nc(C)cc2N)c1 | 0 | i | -10 | nt | 72*
Cc1cccc(NC(=O)c2cc(NC(=O)c3ccco3)ccc2Cl)n1 | 85* | i | -3 | -0.2 | 23
CC1(C)COC(/C=C/c2ccc([N+](=O)[O-])cc2)=N1 | 87* | i | 9 | ? | 58
COc1cccc(C2C(=O)N(C3CCCCC3)CC(=O)N2Cc2ccc(F)cc2)c1 (stereo unspecified) | 53* | i | 4 | 1.1 | 17
O=C(COc1nncc2ccccc12)NCC(F)(F)F | -5 | i | 7 | 0.02 | 53
Cc1ccc(C#CC[N+](C)(C)CC#Cc2ccccc2)cc1 | 100* | i | 7 | -1.1 | nt
CCN(CC)C(=O)C1CCN(S(=O)(=O)c2ccc(C3CNC(=O)C3)cc2)CC1 (stereo unspecified) | -7 | nt | 10 | 0.33 | nt
COc1ccc(S(=O)(=O)CCC(=O)Nc2cccc(OC)c2)cc1 | -9 | i | -10 | 2.3 | -33
CCCCOc1[nH]c2nc(-c3ccco3)n(Cc3ccco3)c(=N)c2c1C#N | 14 | i | -2 | -0.6 | nt
CNC(=S)NC1CC2CCCC(C1)N2Cc1ccco1 (stereo unspecified) | 8 | i | 15 | -0.27 | -29
CN(C)c1cc[n+](CC(=O)Nc2c(Cl)cc(Cl)cc2Cl)cc1 | -1 | i | 4 | 0.12 | 54
Oc1cccc(Nc2nc(O)c(/C=C3\C=Nc4ccccc43)s2)c1 | nt | nt | nt | 0.44 | nt
SMILES | L major viab | Autophagy mod | WT yeast gro inh | Insulin prom up | INS promoter inh
Cc1ccccc1OCCOCCN1CCCCCC1 | 99* | i | -3 | -0.46 | 19
O=C(Nc1cccc(C(=O)N2CCN(Cc3ccccc3)CC2)c1)c1ccccc1 | 75* | i | 7 | 0.95 | 3
COC(=O)c1sccc1-n1cccc1C(=O)C(=O)N1CCOCC1 | 4 | i | 4 | 0.93 | nt
CCOc1ccc(/C=C/C(=O)Nc2ccc(C(N)=O)cc2)cc1OC | -8 | i | -12 | 0.43 | -4
Cc1ccc(NC(=S)NCc2ccccc2)cc1S(=O)(=O)N1CCCCC1 | 23 | i | 24 | -0.11 | -29
CC(C)C[C@H](NC(=O)c1nc[nH]c1C(=O)NC1CCN(C(=O)OC(C)(C)C)CC1)C(=O)OC(C)(C)C | 31 | i | 47 | -0.41 | nt
CCn1cc(C(=O)NCC(C)C)c(=O)c2cc(F)c(N3CCN(C)CC3)cc21 | nt | nt | nt | 0.2 | nt
CCCCNCCCCOc1ccccc1 | 88* | i | 6 | nt | 16
Cc1noc(C)c1COC(=O)c1cc(C)n(-c2ccccc2)c1C | 79* | i | 25 | -0.15 | nt
CCCNC(=O)c1nnsc1S(=O)c1ccc(Cl)cc1 (stereo unspecified) | 100* | i | 85 | -0.69 | i

From PubChem BioAssay
